From PubChem BioAssay
Results filed as inconclusive are left out. Active and inactive are the calls of the source.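 How the source made its calls, unless noted: active means inhibition above the screen-wide mean plus 3 SD, about 51%; inactive means the rest.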

Legend:
[1] = yeast TOR pathway RPL19A-GFP modulators, primary screen, cell-based, S. cerevisiae, multiplex flow cytometry (AID 1862; in the data active means percent of DMSO control GFP below about 86%;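 further: lower values mimic rapamycin by blocking the RPL19A rise seen in DMSO cells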); conditions: S. cerevisiae RPL19A-GFP strain, flow cytometry fluorescence, 3 h; at 10 µM; stronger effect = lower value
[2] = modulators of MEP2-GFP levels in yeast, primary screen, S. cerevisiae, multiplex flow cytometry (AID 1867;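 active means GFP response, as percent of the DMSO control, above the screen-wide mean plus 3 SD, about 139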;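 further: median GFP channel fluorescence of barcode-gated MEP2-GFP cells measured by flow cytometry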); conditions: S. cerevisiae MEP2-GFP strain, 3 h, at 10 µM, stronger effect = higher value, 100% means same as DMSO wells
[3] = modulators of CIT2-GFP expression in yeast, primary screen, S. cerevisiae, GFP fusion, multiplex flow cytometry (AID 1870;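 active means percent response above a set limit, the screen-wide mean plus 3 SD, cut at about 130% in these data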;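 further: barcoded CIT2-GFP strain pooled with four other GFP strains with rapamycin as positive control; median GFP fluorescence per well over plate mean of DMSO wells so 100% = DMSO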); conditions: 3 h, at 10 µM, stronger effect = higher value
[4] = modulators of LAP4-GFP expression in yeast, primary screen, S. cerevisiae, multiplex flow cytometry (AID 1873;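 active means GFP signal, as percent of the solvent control, above the screen mean plus 3 SD, about 149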); conditions: 3 h, at 10 µM, stronger effect = higher value
[5] = modulators of AGP1-GFP expression in yeast TOR pathway, primary screen, cell-based, multiplex flow cytometry, S. cerevisiae (AID 1887;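 active means GFP signal above the screen-wide mean plus 3 SD, that is over about 124.5% of the solvent control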;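 further: AGP1-GFP fusion strain of S. cerevisiae within a five-strain barcoded multiplex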); conditions: 3 h, at 10 µM, stronger effect = higher value
[6] = inhibitors of CD8+ T cell-vesicle binding, pilot screen, LFA-1/ICAM-1 modulator project, MLPCN validation set, flow cytometry (AID 2523;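 active means response below a set limit, under 55% cells CD8-positive and vesicle-bound, and CD8 cells' 90th-percentile brightness under 279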;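 on vesicle binding response: mean PE anti-B7-1 fluorescence of CD8+ cells relative to row control; 100% = QL9-loaded vesicles with DMSO vehicle in the same plate row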); conditions: 2C mouse CD8+ T cells, at 7 µM, stronger effect = lower value; double positive events: measured here: CD8+/vesicle+ event percentage
[7] = molecular target: Integrin beta-1 (Homo sapiens) + Integrin alpha-4 (Homo sapiens) (UniProt P13612+P05556); experiment: inhibition of HUTS-21 binding to VLA-4, pilot screen, VLA-4 allosteric modulator project, U937 cells, HUTS-21 mAb, flow cytometry, validation set (AID 2674;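 active means inhibition above 50%, about 3 SD of the validation set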;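 further: antibody binding induced by the VLA-4 ligand LDV present at three times its Kd; 0% = LDV ligand with antibody and no compound and 100% = antibody without LDV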); conditions: HUTS-21 LIBS mAb binding, at 6.7 µM, stronger effect = higher value, binding induced by LDV ligand
Sequence of Integrin beta-1 (Homo sapiens) + Integrin alpha-4 (Homo sapiens) (P05556 whole entry, looked up): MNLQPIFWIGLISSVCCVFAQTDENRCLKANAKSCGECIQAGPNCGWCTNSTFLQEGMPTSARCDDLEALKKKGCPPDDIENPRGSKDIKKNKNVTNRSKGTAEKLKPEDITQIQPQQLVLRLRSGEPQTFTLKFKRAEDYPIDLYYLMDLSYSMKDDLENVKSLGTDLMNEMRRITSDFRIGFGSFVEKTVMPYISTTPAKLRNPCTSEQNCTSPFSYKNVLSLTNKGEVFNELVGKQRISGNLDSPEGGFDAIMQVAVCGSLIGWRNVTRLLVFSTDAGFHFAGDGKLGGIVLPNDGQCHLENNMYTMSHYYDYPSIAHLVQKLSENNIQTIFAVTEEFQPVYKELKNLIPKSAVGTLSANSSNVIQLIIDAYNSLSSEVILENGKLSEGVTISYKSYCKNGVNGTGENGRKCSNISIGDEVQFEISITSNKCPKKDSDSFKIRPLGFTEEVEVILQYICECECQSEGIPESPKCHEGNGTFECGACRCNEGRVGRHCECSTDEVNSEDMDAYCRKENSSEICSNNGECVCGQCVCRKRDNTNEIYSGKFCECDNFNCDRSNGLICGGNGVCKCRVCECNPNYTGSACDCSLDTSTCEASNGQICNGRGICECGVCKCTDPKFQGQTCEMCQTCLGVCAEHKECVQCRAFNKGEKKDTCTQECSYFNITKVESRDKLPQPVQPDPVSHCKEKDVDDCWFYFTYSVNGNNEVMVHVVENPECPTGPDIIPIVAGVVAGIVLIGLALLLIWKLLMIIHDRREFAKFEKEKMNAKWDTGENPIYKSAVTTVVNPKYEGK
Sequence of Integrin beta-1 (Homo sapiens) + Integrin alpha-4 (Homo sapiens) (P13612 whole entry, looked up): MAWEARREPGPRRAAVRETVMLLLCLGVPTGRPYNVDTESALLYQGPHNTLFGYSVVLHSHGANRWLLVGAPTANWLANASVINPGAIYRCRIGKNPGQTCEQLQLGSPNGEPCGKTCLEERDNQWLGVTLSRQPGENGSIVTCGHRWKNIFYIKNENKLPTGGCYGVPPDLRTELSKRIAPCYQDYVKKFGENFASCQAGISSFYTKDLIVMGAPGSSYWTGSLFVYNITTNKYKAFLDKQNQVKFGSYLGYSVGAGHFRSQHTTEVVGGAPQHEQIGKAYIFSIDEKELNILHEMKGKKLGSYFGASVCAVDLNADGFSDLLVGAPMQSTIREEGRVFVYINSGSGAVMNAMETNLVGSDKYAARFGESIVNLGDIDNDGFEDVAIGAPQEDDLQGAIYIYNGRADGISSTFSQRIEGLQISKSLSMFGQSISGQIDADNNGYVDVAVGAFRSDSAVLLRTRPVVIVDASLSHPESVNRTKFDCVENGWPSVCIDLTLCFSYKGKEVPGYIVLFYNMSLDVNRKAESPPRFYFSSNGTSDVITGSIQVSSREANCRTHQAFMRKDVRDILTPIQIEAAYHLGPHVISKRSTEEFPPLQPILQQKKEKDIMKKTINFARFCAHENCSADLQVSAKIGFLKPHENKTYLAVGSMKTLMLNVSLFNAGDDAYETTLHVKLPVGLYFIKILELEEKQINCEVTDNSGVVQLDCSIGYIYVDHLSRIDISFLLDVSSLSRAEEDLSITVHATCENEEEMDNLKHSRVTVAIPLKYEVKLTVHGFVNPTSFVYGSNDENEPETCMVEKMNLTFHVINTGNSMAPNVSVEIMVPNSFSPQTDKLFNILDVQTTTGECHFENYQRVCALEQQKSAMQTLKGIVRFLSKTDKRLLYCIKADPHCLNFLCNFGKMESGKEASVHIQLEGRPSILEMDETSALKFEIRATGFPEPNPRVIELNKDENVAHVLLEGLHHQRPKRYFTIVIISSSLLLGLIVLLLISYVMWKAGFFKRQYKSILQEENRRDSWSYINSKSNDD

[8] = superoxide lowering in aged yeast cells, pilot screen, validation compound set (AID 2706;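 active means superoxide response below 65% of plate, a cut near 3 SD across the whole screen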;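 further: yeast exposed to compound for one week at 30 degrees C before staining; 100% = mean of all compound wells on the same plate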); conditions: S. cerevisiae aging, superoxide DHE fluorescence; at 10 µM, stronger effect = lower value
[9] = molecular target: Beta-adrenergic receptor kinase 1 (Homo sapiens) (UniProt P25098); experiment: GRK2 binders displacing RNA aptamer, biochemical, validation, human GRK2, bead flow cytometry (AID 488806;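 active means aptamer binding inhibition above 30%, about 3 SD of noise from non-fluorescent compounds; inactive means inhibition at or below 30%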); conditions: bead-bound GRK2, FAM-aptamer displacement, at 10 µM, stronger effect = higher value
Sequence of Beta-adrenergic receptor kinase 1 (Homo sapiens) (P25098 whole entry, looked up): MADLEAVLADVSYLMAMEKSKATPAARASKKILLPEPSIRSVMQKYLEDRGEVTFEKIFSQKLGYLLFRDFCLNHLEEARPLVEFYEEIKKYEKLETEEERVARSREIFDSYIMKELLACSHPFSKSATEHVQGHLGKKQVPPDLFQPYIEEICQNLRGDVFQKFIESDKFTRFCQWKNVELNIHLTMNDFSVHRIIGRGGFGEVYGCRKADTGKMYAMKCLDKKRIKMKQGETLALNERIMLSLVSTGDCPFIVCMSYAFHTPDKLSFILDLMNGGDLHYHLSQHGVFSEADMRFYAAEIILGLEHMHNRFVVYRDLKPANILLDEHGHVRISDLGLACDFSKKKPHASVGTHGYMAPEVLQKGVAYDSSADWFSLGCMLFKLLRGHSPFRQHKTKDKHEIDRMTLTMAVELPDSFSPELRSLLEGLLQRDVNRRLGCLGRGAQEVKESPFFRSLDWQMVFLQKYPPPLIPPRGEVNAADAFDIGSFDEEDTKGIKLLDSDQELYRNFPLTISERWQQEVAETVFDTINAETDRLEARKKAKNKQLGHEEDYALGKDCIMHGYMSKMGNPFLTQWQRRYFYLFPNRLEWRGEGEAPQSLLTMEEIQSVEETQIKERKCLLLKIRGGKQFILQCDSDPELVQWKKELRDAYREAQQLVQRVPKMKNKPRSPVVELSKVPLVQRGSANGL

[10] = molecular target: AP-2 complex subunit beta (Homo sapiens) (UniProt P63010); experiment: inhibitors of arrestin peptide binding to AP2, pilot screen, biochemical, validation set, GST-AP2 beads, flow cytometry (AID 504541;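 active means inhibition above 54%, about 3 SD of non-fluorescent compounds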;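 further: AP2 carries R879A mutation and is captured from E. coli lysate; bead-bound FITC arrestin peptide fluorescence measuring arrestin peptide binding to AP2; 0% = DMSO wells and 100% = excess unlabeled arrestin peptide control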); conditions: FITC arrestin peptide, at 10 µM, stronger effect = higher value, AP2 beta2 appendage fragment, R879A mutant
Sequence of AP-2 complex subunit beta (Homo sapiens) (P63010 whole entry, looked up, the tested form may be a part, one chain of several): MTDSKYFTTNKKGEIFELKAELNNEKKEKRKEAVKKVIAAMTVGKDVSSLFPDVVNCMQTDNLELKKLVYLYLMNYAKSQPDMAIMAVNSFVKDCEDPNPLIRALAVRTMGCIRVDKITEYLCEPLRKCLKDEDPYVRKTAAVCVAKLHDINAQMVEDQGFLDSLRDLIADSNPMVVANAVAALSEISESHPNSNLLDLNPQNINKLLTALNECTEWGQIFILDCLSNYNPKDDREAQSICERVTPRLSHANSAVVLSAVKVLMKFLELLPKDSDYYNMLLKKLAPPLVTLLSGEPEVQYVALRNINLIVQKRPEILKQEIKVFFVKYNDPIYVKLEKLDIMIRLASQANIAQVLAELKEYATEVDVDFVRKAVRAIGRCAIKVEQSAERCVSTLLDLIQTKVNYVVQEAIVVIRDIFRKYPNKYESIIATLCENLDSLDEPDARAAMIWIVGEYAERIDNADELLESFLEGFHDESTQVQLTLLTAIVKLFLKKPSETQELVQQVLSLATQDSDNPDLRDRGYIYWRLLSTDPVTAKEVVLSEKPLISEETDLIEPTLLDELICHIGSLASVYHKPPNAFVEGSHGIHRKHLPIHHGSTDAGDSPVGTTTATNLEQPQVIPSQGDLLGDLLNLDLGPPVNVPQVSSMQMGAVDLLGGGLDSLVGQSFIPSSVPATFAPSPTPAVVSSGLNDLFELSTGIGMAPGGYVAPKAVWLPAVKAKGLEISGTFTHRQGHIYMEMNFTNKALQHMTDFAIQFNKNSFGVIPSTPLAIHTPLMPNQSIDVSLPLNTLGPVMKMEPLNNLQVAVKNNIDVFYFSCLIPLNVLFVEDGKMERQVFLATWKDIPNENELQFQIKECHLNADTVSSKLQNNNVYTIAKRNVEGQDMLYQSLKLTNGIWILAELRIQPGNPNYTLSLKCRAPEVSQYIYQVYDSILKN

[11] = yeast V-ATPase proton transport modulators, S. cerevisiae, pHLuorin, HTS validation (AID 504600; in the data active means response above about 15%;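 further: plate controls were DMSO for no effect and reference compound for full effect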); conditions: S. cerevisiae pHLuorin cytosolic pH, at 10 µM, stronger effect = higher value
[12] = system: anti-desmoglein-3 scFv antibody binding to human DSG3; experiment: inhibitors of anti-DSG3 scFv binding to DSG3, pilot screen, biochemical, validation compound set, bead-based, flow cytometry (AID 588368;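 active means binding below the plate cutoff, the plate median minus 3 SD, with a reading above zero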;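 further: signal is the median channel fluorescence of bead-bound GFP antibody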); conditions: Protein G beads, DSG3-Fc, scFv-GFP binding, at 10 µM, stronger effect = lower value
[13] = inhibitors of fungal efflux pumps CDR1, CDR2, MDR1, pilot screen, validation compound set, multiplex, phenotypic (AID 588506;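 active means efflux inhibition above 0.42, the validation set average plus 4 SD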;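 further: Nile Red retained in cells so higher fluorescence means more efflux inhibition; 0 = negative control wells and 1 = enniatin B 25 µM full block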); conditions: S. cerevisiae pump-expressing triplex, Nile Red efflux flow cytometry; at 10 µM; stronger effect = higher value; the pumps come from Candida albicans
[14] = molecular target: ATP-binding cassette sub-family B member 6 (Homo sapiens) (UniProt Q9NP58); experiment: ABCB6 transporter inhibitors, pilot screen, K562-ABCB6 cells, flow cytometry, validation set (AID 588550); conditions: K562-ABCB6 porphyrin accumulation, 1 h, at 10 µM, stronger effect = higher value;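 further: 0% = DMSO wells and 100% = benzethonium chloride 70 µM positive control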
Sequence of ATP-binding cassette sub-family B member 6 (Homo sapiens) (Q9NP58 whole entry, looked up): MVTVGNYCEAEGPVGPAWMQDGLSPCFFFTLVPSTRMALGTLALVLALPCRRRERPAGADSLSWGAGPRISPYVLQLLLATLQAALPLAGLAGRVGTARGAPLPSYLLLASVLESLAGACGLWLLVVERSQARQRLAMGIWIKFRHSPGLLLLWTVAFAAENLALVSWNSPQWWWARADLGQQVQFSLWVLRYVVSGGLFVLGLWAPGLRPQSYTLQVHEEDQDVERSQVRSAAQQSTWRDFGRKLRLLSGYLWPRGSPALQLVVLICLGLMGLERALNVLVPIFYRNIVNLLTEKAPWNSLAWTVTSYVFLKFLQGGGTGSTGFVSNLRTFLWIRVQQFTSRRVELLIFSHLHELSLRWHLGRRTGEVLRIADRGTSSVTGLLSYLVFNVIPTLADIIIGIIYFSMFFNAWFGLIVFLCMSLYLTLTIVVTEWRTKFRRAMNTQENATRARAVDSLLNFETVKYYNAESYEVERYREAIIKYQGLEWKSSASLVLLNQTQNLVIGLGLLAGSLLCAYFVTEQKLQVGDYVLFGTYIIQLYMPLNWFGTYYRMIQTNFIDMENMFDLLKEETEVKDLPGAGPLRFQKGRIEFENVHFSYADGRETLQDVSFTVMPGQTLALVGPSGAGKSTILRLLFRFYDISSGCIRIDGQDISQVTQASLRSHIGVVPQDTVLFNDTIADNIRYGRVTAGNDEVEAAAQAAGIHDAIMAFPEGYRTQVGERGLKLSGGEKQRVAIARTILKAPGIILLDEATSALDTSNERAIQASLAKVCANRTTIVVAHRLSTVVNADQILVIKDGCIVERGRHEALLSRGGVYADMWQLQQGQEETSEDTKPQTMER

[15] = promoters of myeloid differentiation in arrested cells, primary screen, cell-based, GFP/MAC1 double positive, flow cytometry, validation set (AID 588685;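 active means differentiation response of at least 50%, scaled between solvent and reference control, from cells with both markers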;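 further: compound exposure lasts four days before antibody staining and flow analysis; 0% = DMSO wells and 100% = 5 µM fulvestrant positive control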); conditions: ER-HoxA9 marrow cells, stronger effect = higher value, normalized: vehicle 0, fulvestrant 100
[16] = molecular target: Beta-2 adrenergic receptor (Homo sapiens) (UniProt P07550); experiment: beta2AR agonists driving receptor internalization, pilot screen, cell-based, FAP fluorogen, flow cytometry, validation set (AID 504459;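 active means percent response above 42, roughly 3 SD of non-fluorescent test compounds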;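 further: agonist-driven loss of surface beta2AR via internalization measured by FAP dye flow cytometry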); conditions: Am2.2-beta2AR cells, FAP surface receptor flow cytometry; at 10 µM; stronger effect = higher value
Sequence of Beta-2 adrenergic receptor (Homo sapiens) (P07550 whole entry, looked up): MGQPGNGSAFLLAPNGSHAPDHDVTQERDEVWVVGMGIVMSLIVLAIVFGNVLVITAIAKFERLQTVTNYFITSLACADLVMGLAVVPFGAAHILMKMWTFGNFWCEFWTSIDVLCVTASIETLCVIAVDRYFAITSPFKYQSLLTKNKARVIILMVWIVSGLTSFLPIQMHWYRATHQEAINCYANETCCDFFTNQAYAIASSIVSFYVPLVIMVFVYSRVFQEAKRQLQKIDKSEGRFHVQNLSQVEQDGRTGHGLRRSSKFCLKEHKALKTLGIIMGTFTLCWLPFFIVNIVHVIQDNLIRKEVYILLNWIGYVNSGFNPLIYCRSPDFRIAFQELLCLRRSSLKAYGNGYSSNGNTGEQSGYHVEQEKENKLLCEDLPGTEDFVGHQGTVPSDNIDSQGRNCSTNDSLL

CC(CCc1ccccc1)NCC(O)c1ccc(O)c(C(N)=O)c1 (stereo not given)
52.5%: double positive events [6]
inactive: percent of DMSO control GFP [1] 99.5% | GFP response vs DMSO [2] 98.9% | percent response of DMSO control [3] 107% | GFP response vs DMSO [4] 109% | GFP response, % of DMSO [5] 105% | vesicle binding response [6] 175% | inhibition [7] -2.11% | superoxide response (% of plate) [8] 97.6% | aptamer binding inhibition [9] 0% | inhibition [10] -4.92% | response [11] -3.48% | binding (% of control) [12] 101% | efflux inhibition (fraction of control) [13] -0.2 | inhibition [14] 9% | differentiation response [15] -6.66%

CCOc1cc2oc(=O)c3c(c2cc1Cl)CCC3
inactive: percent of DMSO control GFP [1] 104% | GFP response vs DMSO [2] 99.9% | percent response of DMSO control [3] 102% | GFP response vs DMSO [4] 111% | GFP response, % of DMSO [5] 107% | vesicle binding response [6] 165% | inhibition [7] -6.77% | superoxide response (% of plate) [8] 109% | aptamer binding inhibition [9] 1% | inhibition [10] -15.2% | response [11] -4.08% | binding (% of control) [12] 103% | efflux inhibition (fraction of control) [13] -0.05 | inhibition [14] 6% | differentiation response [15] -11.5%
51.1%: double positive events [6]

CCOC(=O)Cc1c(C)nc(N)[nH]c1=O
active: efflux inhibition (fraction of control) [13] 0.52
inactive: percent of DMSO control GFP [1] 101% | GFP response vs DMSO [2] 95.1% | percent response of DMSO control [3] 102% | GFP response vs DMSO [4] 91.4% | GFP response, % of DMSO [5] 94.3% | vesicle binding response [6] 276% | inhibition [7] -1.49% | aptamer binding inhibition [9] 3% | response [16] -4.96% | inhibition [10] -8.2% | response [11] -0.76% | binding (% of control) [12] 107% | inhibition [14] 15% | differentiation response [15] 22.7%
64.8%: double positive events [6]

Cc1ccc(CSCC(=O)NCCCN2CCOCC2)cc1
67.8%: double positive events [6]
inactive: percent of DMSO control GFP [1] 100% | GFP response vs DMSO [2] 96.2% | percent response of DMSO control [3] 95.4% | GFP response vs DMSO [4] 92.7% | GFP response, % of DMSO [5] 96.4% | vesicle binding response [6] 243% | inhibition [7] -4.6% | aptamer binding inhibition [9] -4% | response [16] -1.57% | inhibition [10] -6.22% | response [11] 1.78% | binding (% of control) [12] 104% | efflux inhibition (fraction of control) [13] 0.33 | inhibition [14] -6% | differentiation response [15] 3.18%

CCC1(c2ccccc2)C(=O)NCNC1=O
inactive: percent of DMSO control GFP [1] 102% | GFP response vs DMSO [2] 94.1% | percent response of DMSO control [3] 95.4% | GFP response vs DMSO [4] 87.4% | GFP response, % of DMSO [5] 92.6% | vesicle binding response [6] 285% | inhibition [7] 5.77% | aptamer binding inhibition [9] 2% | response [16] 7.83% | inhibition [10] 13.7% | response [11] 1.33% | binding (% of control) [12] 101% | inhibition [14] -12% | differentiation response [15] 13.9%
active: efflux inhibition (fraction of control) [13] 0.77
61.9%: double positive events [6]

C#CCN1C(=O)C(O)(CC(=O)c2ccc(OC)c(OC)c2)c2ccccc21 (stereo not given)
64.1%: double positive events [6]
inactive: percent of DMSO control GFP [1] 102% | GFP response vs DMSO [2] 103% | percent response of DMSO control [3] 93.1% | GFP response vs DMSO [4] 98% | GFP response, % of DMSO [5] 97.6% | vesicle binding response [6] 315% | inhibition [7] 11% | aptamer binding inhibition [9] 1% | response [16] -2.19% | inhibition [10] -2.48% | response [11] -1.43% | binding (% of control) [12] 104% | efflux inhibition (fraction of control) [13] 0.11 | inhibition [14] -4% | differentiation response [15] 12.9%

CC(=O)Nc1nc(CCC(C)C)cc2c1c(=O)oc1ccccc12
inactive: percent of DMSO control GFP [1] 102% | GFP response vs DMSO [2] 98.3% | percent response of DMSO control [3] 100% | GFP response vs DMSO [4] 96% | GFP response, % of DMSO [5] 88.6% | vesicle binding response [6] 77.6% | inhibition [7] 1.62% | aptamer binding inhibition [9] 0% | response [16] -19.1% | inhibition [10] 2.41% | response [11] 0.7% | binding (% of control) [12] 75.5% | efflux inhibition (fraction of control) [13] 0.39 | inhibition [14] -8% | differentiation response [15] 16.9%
60.5%: double positive events [6]

COC(=O)c1cc(-c2ccc(C)o2)nc2ccccc12
inactive: percent of DMSO control GFP [1] 101% | GFP response vs DMSO [2] 95.9% | percent response of DMSO control [3] 93.9% | GFP response vs DMSO [4] 109% | GFP response, % of DMSO [5] 78.2% | vesicle binding response [6] 76.1% | inhibition [7] -21.7% | superoxide response (% of plate) [8] 109% | aptamer binding inhibition [9] 5% | inhibition [10] 3.96% | response [11] 2% | binding (% of control) [12] 108% | inhibition [14] 10% | differentiation response [15] -8.27%
active: efflux inhibition (fraction of control) [13] 0.94
45.1%: double positive events [6]

CCCC(=O)Nc1ccc(OCC(O)CNC(C)C)c(C(C)=O)c1 (stereo not given)
inactive: percent of DMSO control GFP [1] 99% | GFP response vs DMSO [2] 101% | percent response of DMSO control [3] 100% | GFP response vs DMSO [4] 106% | GFP response, % of DMSO [5] 99.2% | vesicle binding response [6] 2400% | inhibition [7] -24.6% | superoxide response (% of plate) [8] 106% | aptamer binding inhibition [9] -5% | response [11] -0.74% | binding (% of control) [12] 200% | efflux inhibition (fraction of control) [13] -0.57 | inhibition [14] -3% | differentiation response [15] 11.1%
59.8%: double positive events [6]

CN(C)CCOC(C)(c1ccccc1)c1ccccn1 (stereo not given)
63.3%: double positive events [6]
inactive: percent of DMSO control GFP [1] 100% | GFP response vs DMSO [2] 104% | percent response of DMSO control [3] 93.1% | GFP response vs DMSO [4] 83.5% | GFP response, % of DMSO [5] 93.7% | vesicle binding response [6] 129% | inhibition [7] -1.49% | aptamer binding inhibition [9] 2% | response [16] 2.25% | inhibition [10] 13.9% | response [11] -1.19% | binding (% of control) [12] 106% | inhibition [14] 6% | differentiation response [15] 13.9%
active: efflux inhibition (fraction of control) [13] 0.74

C/C(=N/N1CCN(Cc2cccc3ccccc23)CC1)c1cccnc1
inactive: percent of DMSO control GFP [1] 101% | GFP response vs DMSO [2] 102% | percent response of DMSO control [3] 98.8% | GFP response vs DMSO [4] 99.4% | GFP response, % of DMSO [5] 96.6% | vesicle binding response [6] 182% | inhibition [7] -1.17% | superoxide response (% of plate) [8] 102% | aptamer binding inhibition [9] 1% | inhibition [10] 6.25% | response [11] -3.49% | binding (% of control) [12] 100% | efflux inhibition (fraction of control) [13] 0.25 | inhibition [14] 5% | differentiation response [15] 9.49%
58.2%: double positive events [6]
